# Laboratory results taken from PubChem BioAssay AID588856 (National Center for Advancing Translational Sciences (NCATS), 2011).
# Hit rate of the full screen: of about 410,000 compounds, about 3,100 (0.76%) were called active. The call rests on the fitted dose curve; in most records, active means well fitted cell-killing curve with a large enough effect; inactive means no such curve, though single readings can be large or run the other way. Many of the other results were omitted from the sample, so actives are more common in it than they were.
# Experiment: qHTS for Inhibitors of TGF-b: Cytotox Counterscreen
# Conditions: HepG2 CAGA-GFP viability, ATP luminescence, 18 h; series mostly up to 46.1 µM; activity change, negative = cytotoxicity: at the top concentration
# Method in brief: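 HepG2 CAGA-GFP cells (1000/well, DMEM with 1% FBS) received compound, then TGF-beta at 500 pg/mL final, and were incubated 18 hours at 37 degrees C. Viability was read by CellTiter-Glo luminescence. Media-only wells were set as complete cell-killing and DMSO as no toxicity.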
# Potency means the concentration at half of the fitted maximal effect.
Compound,"activity change, negative = cytotoxicity",Potency
O=C(Oc1ccc(-c2nc(-c3ccccn3)no2)cc1)c1ccccc1,–,5.01 µM (active)
Fc1ccc(-c2csc(-c3ccc(C4SCCS4)cc3)n2)cc1F,-2.96% (inactive),–
CCCn1nc(C(=O)NNC(=O)CCOc2ccccc2OCC)c2ccccc2c1=O,-14.2% (inactive),–
Brc1ccc2c(c1)NC(c1cccnc1)=NC(c1ccccc1)=N2,-0.338% (inactive),–
COc1cc(Cl)ccc1Nc1ncc(C(=O)N2CCN(c3ccccc3OC)CC2)c2ccccc12,-20.1% (inactive),–
COCCNC(=O)c1ccc2c(c1)N(Cc1cccc(Cl)c1)C(=O)c1ccccc1S2(=O)=O,-23.1% (inactive),–
COc1cccc(CNCCc2c[nH]c3ccccc23)c1OCc1ccccc1F,–,17.8 µM (active)
Cc1ccc(CNC(=O)C2(C(F)(F)F)C/C(=C\CCO)CCCO2)o1 (configuration not stated),-11.9% (inactive),–
O=C(O)C1CC=CC2CCN(C3CCCCC3)C(=O)C21 (configuration not stated),-8.33% (inactive),–
CCOc1ccc(OCC)c(NC(=O)CN(c2ccc(C)cc2)S(=O)(=O)c2c(C)n[nH]c2C)c1,–,12.6 µM (active)
O=C(CCSc1ccccc1)N1CCN(c2ccccc2F)CC1,-4.95% (inactive),–
Cc1ccc(N(Cc2ccccc2O)C(=O)c2ccccc2F)cc1,-24.5% (inactive),–
CC(=O)c1cc(CN2CCC(C(=O)Nc3cccc(-c4cscn4)c3)CC2)cs1,-31.8% (inactive),–
CC(C)NC(=O)C1CCC(Cn2c(=O)c3sccc3n(Cc3ccc(F)cc3)c2=O)CC1 (configuration not stated),-3.48% (inactive),–
O=C(CC1Nc2ccccc2NC1=O)Nc1ccccc1 (configuration not stated),–,12.6 µM (active)
COc1ccc(CCNC(=O)c2cc(=O)c3c(C)cc(C)cc3o2)cc1OC,7.77% (inactive),–
NC(Cc1ccccc1)c1csc(Nc2cc(Oc3ccccc3)ncn2)n1 (configuration not stated),–,31.6 µM (active)
CCc1ccc(-c2nn(-c3ccccc3C)cc2C(=O)N2CCN(C3CCS(=O)(=O)C3)CC2)cc1 (configuration not stated),-12% (inactive),–
CCOc1cc(C2c3c(-c4ccc(Br)cc4)n[nH]c3C(=O)N2c2ccc(Cl)cc2)ccc1O (configuration not stated),–,10 µM (active)
C=C1C=C(C(F)F)n2ncc(C(=O)NCCc3ccccc3OC)c2N1,9.57% (inactive),–
Cc1ccc(S(=O)(=O)N2CCN(c3nc(-n4cnc5ccccc54)nc4ccccc34)CC2)cc1,-20.3% (inactive),–
COc1ccc(CCN2C(=O)c3[nH]nc(-c4ccccc4O)c3C2c2ccc(C)cc2)cc1OC (configuration not stated),-76.8% (inactive),–
C=CCNC(=S)N1CCN(CCN=Cc2c(C)[nH]n(-c3ccc([N+](=O)[O-])cc3)c2=O)CC1,-19% (inactive),–
COC(=O)c1ccc(OCC(O)CN(CCO)CC(O)Cn2ccc3ccccc32)cc1 (configuration not stated),-3.35% (inactive),–
Cc1ccc(CNC(=O)CCc2c(C)nn(-c3ccc(N4CCCC4)nn3)c2C)cc1,-31.6% (inactive),–

Compound,"activity change, negative = cytotoxicity",Potency
CCCS(=O)(=O)Nc1cccc(-c2cn3ccsc3n2)c1,-12.9% (inactive),–
Cc1nc2c(OCc3ccc(Cl)cc3)cccn2c1N(C)Cc1cccs1,-61.6% (inactive),–
CCc1nnc(NC(=O)CCN(c2ccc(C)cc2)S(=O)(=O)c2ccccc2)s1,-28% (inactive),–
Cc1ccc(S(=O)(=O)NCC2CCC(C(=O)N3CCOCC3)CC2)cc1 (configuration not stated),-27.1% (inactive),–
Cc1cccc2c1N(CCOc1ccccc1)C(=O)C2=O,23.1% (inactive),–
Cc1nc2c(OCc3cccc(Cl)c3)cccn2c1N(C)CC1CC1,-32.8% (inactive),–
O=S(=O)(c1ccc(Cl)cc1)c1nc(-c2ccccc2F)oc1NCCN1CCOCC1,16.4% (inactive),–
Cc1cccc(Cn2c(SCc3ccc(C(=O)N4CCC(C)CC4)cc3)nc3ccncc32)c1,–,12.6 µM (active)
COc1ccc(C(=O)NCC(=O)N/N=C/c2ccc([N+](=O)[O-])s2)cc1OC,–,11.2 µM (active)
NC(c1csc(NC(=O)Nc2cccc(C(F)(F)F)c2)n1)C1CCCCC1 (configuration not stated),–,8.91 µM (active)
CN1CCN(/[N+]([O-])=N/Oc2ccc([N+](=O)[O-])cc2[N+](=O)[O-])CC1,-43.6% (inactive),–
Cc1ccc(/C=N/NC(=O)COc2ccccc2-c2ccccc2)cc1,–,10 µM (active)
Cc1cccc(N(Cc2ccccc2)C(=O)c2ccccc2F)c1,0.172% (inactive),–
COc1ccc(/C=C/C(=O)c2cc(Br)ccc(=O)c2O)cc1,-35.7% (inactive),–
Cc1cccc(N2CCN(C(=O)c3ccc(Nc4nc5ccccc5n5nnnc45)cc3)CC2)c1C,-1.95% (inactive),–
Cc1c(Cl)cccc1NC(=O)CSc1ccc(-c2cccnc2)nn1,-17.7% (inactive),–
C=C1CCN(C(CC(C)C)C(=O)NCc2cc(OC)c(OC)c(OC)c2)S(=O)(=O)c2ccccc21 (configuration not stated),-4.21% (inactive),–
Cc1ccc(F)cc1NC(=O)CCSc1nc(-c2ccco2)cc(C(F)(F)F)n1,-14.5% (inactive),–
O=c1cc(-c2ccccc2)n2c(SCc3ccccc3)nnc2[nH]1,-7.93% (inactive),–
COC(=O)c1c(NC(=O)c2ccc(S(=O)(=O)N3CCOCC3)cc2)sc2c1CCN(C(C)C)C2,-16.4% (inactive),–
CC1=C(C(=O)OCC2CCCCC2)C(c2c(F)cccc2Cl)CC(=O)N1 (configuration not stated),1.73% (inactive),–
O=C(NCCN1CCN(Cc2ccccc2)CC1)c1cc2c(=O)[nH]c3ccccc3c2s1,-58.5% (inactive),–
CCCn1c(NCc2ccc(N(CC)CC)cc2)nc2ccccc21,-55.2% (inactive),–
Cc1ccc2c(=O)c(C(=O)c3cccc(Cl)c3)cn(CC(=O)NCc3ccccc3)c2n1,-18.6% (inactive),–
COc1ccc(CC(N)c2csc(NC(=O)NC(c3ccccc3)c3ccccc3)n2)cc1 (configuration not stated),–,12.6 µM (active)

Compound,"activity change, negative = cytotoxicity",Potency
Cc1ccc(Cl)cc1N1CCN(C(=O)C2CCC(CNS(=O)(=O)c3cccs3)CC2)CC1 (configuration not stated),-0.372% (inactive),–
CN(C)C(CNC(=O)Cc1ccc([N+](=O)[O-])cc1)c1ccccc1 (configuration not stated),-13.6% (inactive),–
CN(C(=O)CSc1nc2ccc(NC(=O)COc3ccccc3)cc2s1)c1ccccc1,-19.4% (inactive),–
O=C(O)c1c(Br)c(Br)c(Br)c(Br)c1C1c2ccc(O)cc2Oc2cc(O)ccc21,1.05% (inactive),–
CCc1nc2c(OCc3ccc(Cl)cc3Cl)cccn2c1N(C)C(=O)C(C)C,-112% (inactive),–
CCOC(=O)/C(=C\c1ccc([N+](=O)[O-])cc1)C(=O)c1cc(C(C)=O)c(Nc2ccccc2)s1,–,5.01 µM (active)
CC1(C)Cc2ccccc2-c2c[nH]c(=O)n21,-4.31% (inactive),–
CCC(C)c1ccc2oc(-c3ccc(NC(=O)c4cc5ccccc5o4)cc3)nc2c1 (configuration not stated),0.606% (inactive),–
Cc1cc2oc3ccc(NCCC4CCCN4C)cc3c(=O)c2cc1C (configuration not stated),–,10 µM (active)
CCOC(=O)c1c(S(=O)(=O)N2CCC(C(=O)NCc3ccccc3OC)CC2)c(C)n(C)c1C,1.49% (inactive),–
COc1ccc(-c2nc3cnccn3c2NC2CCCCC2)cc1-c1cccc(Cl)c1,–,12.6 µM (active)
CN(C)Cc1cn(-c2ccccc2)nc1-c1ccccc1,-26.4% (inactive),–
Cc1nc2c(c(C)nn2-c2ccccc2)c(C)c1CCC(=O)NCCc1ccc(Cl)cc1,0.163% (inactive),–
O=C(CSc1ccccc1)Nc1cc(Cl)ccc1Oc1ccccc1,-3.19% (inactive),–
Cc1ccc(S(=O)(=O)/N=C2\C=C(NS(=O)(=O)c3ccc(C)cc3)C(=O)c3ccccc32)cc1,-112% (inactive),–
Cc1sc2ncn(CC(=O)N3CCN(c4ccc(F)cc4)CC3)c(=O)c2c1S(=O)(=O)N1CCN(c2ncccn2)CC1,-13.7% (inactive),–
O=C(NC(c1ccc(-c2ccccc2)cc1)c1cnccn1)C1CCN(CCOc2ccc(Cl)cc2Cl)CC1 (configuration not stated),-103% (inactive),–
CCCOc1ccc(C2c3c(-c4ccccc4O)n[nH]c3C(=O)N2Cc2cccnc2)cc1 (configuration not stated),-79% (inactive),–
CCOC(=O)c1c(NC(=O)C(C)Sc2c[nH]c3ccccc23)sc2c1CCC2 (configuration not stated),–,25.1 µM (active)
CCCCC(=O)N(C)c1c(CC)nc2c(OCc3ccc(S(C)(=O)=O)cc3)cccn12,-22.7% (inactive),–
Oc1ccccc1-c1nc(/C=C/c2ccc(F)cc2)no1,-4.32% (inactive),–
CCC(=O)N1CCc2cc(Br)cc(S(=O)(=O)CCC(=O)NCCc3ccc(OC)c(OC)c3)c21,5.48% (inactive),–
CC1CCC2(CC1)N=C(c1ccccc1)C(=O)N2CC(=O)Nc1ccc(F)c(Cl)c1 (configuration not stated),-29.1% (inactive),–
NC(=O)C1CCN(C(=O)c2cccc(NC(=O)c3nsc4ccccc34)c2)CC1,-18% (inactive),–
CCn1c(SCC(=O)Nc2nc(C)cs2)nnc1C(C)NC(=O)c1ccccc1 (configuration not stated),-6.84% (inactive),–

Compound,"activity change, negative = cytotoxicity",Potency
CCc1ccc2nc(N(CCCN(C)C)C(=O)c3ccc4c(c3)OCCO4)sc2c1,–,11.2 µM (active)
Cc1ccc2c(c1)N(C(=O)Nc1ccc(Br)cc1F)CCO2,-6.53% (inactive),–
CCCn1c(SCC(=O)c2ccc3c(c2)OCCO3)nnc1C(C)C,–,10 µM (active)
CC1(C)C=Cc2c(ccc(C(=O)/C=C/c3ccccc3)c2O)O1,-21.1% (inactive),–
COc1ccc(C(CCN2CCOCC2)c2c(OC)cc(OC)c3c2OC(=O)CC3c2ccc(OC)cc2)cc1 (configuration not stated),-48.7% (inactive),–
COC(=O)c1ccc(-c2nc3cc(NC(C)=O)ccc3o2)cc1,-1.18% (inactive),–
Cc1ccc(OCCn2c(CNc3ccccc3C)nc3ccccc32)cc1,-44.5% (inactive),–
CCOC(=O)c1c(C)[nH]c(C)c1S(=O)(=O)N(C)CC(=O)N1CCN(c2ccccc2)CC1,-12.6% (inactive),–
O=C(N/N=C/c1cccc2cccnc12)[C@H]1C[C@@H]1c1ccccc1,-31.3% (inactive),–
COc1cccc(NC(=O)CSc2cc(=O)n(C)c3ccc(Cl)cc23)c1,-17.9% (inactive),–
O=C1/C(=C\c2ccc([N+](=O)[O-])cc2)CS(=O)(=O)C/C1=C/c1ccc([N+](=O)[O-])cc1,–,14.1 µM (active)
CCOC(=O)c1c(SCC(=O)Nc2cccc(C)c2C)nc(=O)[nH]c1C,-0.809% (inactive),–
COc1cc(SC#N)ccc1N=Cc1c(C)[nH]n(-c2ccc(C)cc2)c1=O,–,12.6 µM (active)
O=S(=O)(N1CCOCC1)N1CCN(c2ccccc2F)CC1,0.0503% (inactive),–
Cc1ccc(CN2CCC(CNC(=O)c3cnn(-c4ccc(C)cc4)c3C3CCN(C(=O)OC(C)(C)C)CC3)CC2)cc1,-71.7% (inactive),–
O=C(Cc1ccc(Br)cc1)NCCN1CCOCC1,4.13% (inactive),–
CN1CCN(c2oc(-c3ccc(COc4ccc(Cl)cc4)o3)nc2C#N)CC1,-30% (inactive),–
COCCn1c(SCC(=O)c2cc(C)ccc2C)nc2cc(C(=O)NC3CCCC3)ccc2c1=O,-6.56% (inactive),–
O=C(/C=C/Sc1ncn[nH]1)c1ccc(Cl)cc1,–,12.6 µM (active)
CN(N=O)c1ccc(C=C2c3ccccc3-c3ccccc32)cc1,-2.38% (inactive),–
COc1ccc(C(=O)COC(=O)C(O)c2ccccc2)c(OC)c1 (configuration not stated),-6.27% (inactive),–
Cc1ccc(Oc2ccc3c(c2)C(=O)N(c2cccc4cccnc24)C3=O)cc1,18.4% (inactive),–
